Laboratory results reported in the supplement of paper PMC13380429.
Unmarked numbers belong to inactive results.

Tested on: Vero E6 infected with SARS-CoV-2
Experiment: inhibition of SARS-CoV-2 cytopathic effect; higher = more antiviral protection, active = above 15
Conditions: 48 h

Structure (SMILES)	inhibition of SARS-CoV-2 cytopathic effect (1 nM) [%]	inhibition of SARS-CoV-2 cytopathic effect (8.33 nM) [%]	inhibition of SARS-CoV-2 cytopathic effect (100 nM) [%]	inhibition of SARS-CoV-2 cytopathic effect (833.33 nM)	inhibition of SARS-CoV-2 cytopathic effect (10000 nM)
COc1cc(C(=O)NS(=O)(=O)c2ccccc2C)ccc1Cc1cn(C)c2ccc(NC(=O)OC3CCCC3)cc12 [zafirlukast]	-1.22	-0.73	0.48	0.88%	-2.73%
Cn1c(NCCN(CCO)CCCc2ccc([N+](=O)[O-])cc2)cc(=O)n(C)c1=O [nifekalant]	-1.86	0	-1.76	-0.02%	-1.25%
O=C(/C=C/c1ccc(O)cc1)c1ccc(O)cc1O [isoliquiritigenin]	-2.47	-0.17	1.21	0.63%	10.8%
CC(=O)c1ccc(NS(C)(=O)=O)c(Oc2ccc(F)cc2F)c1	4.46	0.47	0.56	1.88%	2.13%
FC(F)(F)Oc1ccc2nc(-c3ccc(OCCOCCOc4ccc(-c5nc6ccc(OC(F)(F)F)cc6[nH]5)nc4)cn3)[nH]c2c1	-0.41	1.44	0.99	3.47%	-6.61%
Cc1cccc(-c2[nH]c(C(C)(C)C)nc2-c2ccc3c(c2)OCO3)n1	-0.26	-0.29	-0.87	-5.24%	-2.91%
N#Cc1cc(NC(=O)C(=O)O)c(Cl)c(NC(=O)C(=O)O)c1 [lodoxamide]	-2.56	1.86	-0.16	-3.06%	-0.06%
CC(=O)N[C@@H](Cc1c[nH]c2ccccc12)C(=O)OCc1cc(C(F)(F)F)cc(C(F)(F)F)c1	0.3	1.3	2.32	1.61%	4%
COc1ccc2cc1Oc1ccc(cc1)C[C@H]1c3c(cc4c(c3Oc3cc5c(cc3OC)CCN(C)[C@@H]5C2)OCO4)CCN1C [cepharanthine]	-0.29	-1.27	-1.35	-2.66%	21.3% (active)
N#Cc1cnc2c(Cl)cc(NCc3cn(CCN4CCCCCC4)nn3)cc2c1Nc1ccc(F)c(Cl)c1 [cot-inhibitor-1]	-0.74	2.31	-0.11	-2.18%	-14%
Cc1cc(NC(=O)Nc2ccc(N(C)C)cc2)c2cc(F)cc(F)c2n1	-0.11	0.56	1.66	3.02%	4.9%
COc1cc(OC)cc(N(CCNC(C)C)c2ccc3ncc(-c4cnn(C)c4)nc3c2)c1 [erdafitinib]	1.71	-0.38	0.68	-1.43%	11.7%
CCN(CC)CCNC(=O)c1ccc(N)cc1 [procainamide]	-2.56	0.24	-0.04	-1.26%	0.87%
Nc1nc(Cl)nc2c1ncn2[C@@H]1O[C@H](CO)[C@@H](O)[C@@H]1F [clofarabine]	0.13	2.08	1.42	2.37%	3.69%
CSc1ccc([C@H]2CN3CCC[C@H]3c3ccccc32)cc1 (racemic)	3.1	1.05	2.84	3.32%	1.44%
O=C1[C@H](Cc2ccc(O)cc2)N2C(=O)CCN(C(=O)NCc3ccccc3)[C@H]2CN1Cc1cccc2ccccc12	-0.18	0.82	2.23	1.89%	-3.36%
CCOC(=O)CCNc1cc(N2CCc3ccccc3CC2)nc(-c2ccccn2)n1	-5.53	0.27	1.52	1.83%	-0.53%
O=C(O)c1cc(O)c2c(c1)C(=O)c1cccc(O)c1C2=O [rhein]	-0.32	-0.35	-3.51	-0.03%	-2.1%
COc1ccc(CN(CCN(C)C)c2ccccn2)cc1 [mepyramine]	-3.35	-2.48	-1.11	2.27%	1.04%
O=C(O)C1=C[C@@H](O)[C@@H](O)[C@H](O)C1 [shikimic-acid]	2.18	1.14	0.89	2.68%	0.85%

Structure (SMILES)	inhibition of SARS-CoV-2 cytopathic effect (1 nM) [%]	inhibition of SARS-CoV-2 cytopathic effect (8.33 nM) [%]	inhibition of SARS-CoV-2 cytopathic effect (100 nM) [%]	inhibition of SARS-CoV-2 cytopathic effect (833.33 nM)	inhibition of SARS-CoV-2 cytopathic effect (10000 nM)
COc1cc(C(=S)N2CCOCC2)ccc1O [vanitiolide]	-0.99	-1.31	-0.6	2.4%	-0.14%
CCc1ccccc1OC[C@@H](O)CN[C@H]1CCCc2ccccc21	-1.78	-0.44	-3.44	-0.6%	-4.25%
COc1cc2c(NC3CCN(C(C)C)CC3)nc(C3CCCCC3)nc2cc1OCCCN1CCCC1	0.58	-2.43	-1.38	-2.98%	59.6% (active)
CN(C)c1nc(N(C)C)nc(N(C)C)n1 [altretamine]	2.31	-1.41	0.54	-0.29%	2.53%
O=C(c1ccccc1)c1ccc2n1CCC2C(=O)O (stereo not given) [ketorolac]	-4.39	-2.99	-1.5	2.44%	-4.37%
CC[C@H](CC[C@@H](C)[C@H]1CC[C@H]2[C@@H]3CC=C4C[C@@H](O[C@@H]5O[C@H](CO)[C@@H](O)[C@H](O)[C@H]5O)CC[C@]4(C)[C@H]3CC[C@]12C)C(C)C [daucosterol]	0.22	-0.23	0.27	0.28%	-1.86%
CN1[C@@H]2CC[C@H]1C[C@@H](OC(=O)c1cc(Cl)cc(Cl)c1)C2 [bemesetron]	-0.2	0.56	0.85	0.1%	2.26%
[O-][n+]1ccccc1[S-].[O-][n+]1ccccc1[S-].[Zn+2] [pyrithione-zinc]	1.44	0.32	1.01	29.9% (active)	-21.9%
C[S+](C)CC[C@H](N)C(=O)O [cabagin]	-1.01	-0.84	-0.11	0.92%	0.96%
Cl/C(=C\n1cncn1)c1ccc(Cl)cc1Cl [loreclezole]	0.42	-1.72	-2.63	-0.72%	-1.41%
CCCS(=O)(=O)Nc1ccc(F)c(C(=O)c2c[nH]c3ncc(-c4ccc(Cl)cc4)cc23)c1F [vemurafenib]	3.98	1.81	-0.86	2.45%	4.29%
CCCCCCCCCCCCCCCCOP(=O)([O-])OCC[N+](C)(C)C [miltefosine]	-3.26	-0.08	0.27	0.17%	3.55%
CC1CC(OC(=O)C(O)c2ccccc2)CC(C)(C)N1C (stereo not given) [eucatropine]	0.81	3.45	1.74	0.69%	0%
N[C@@H](Cc1cc(-c2ccc(Cl)cc2Cl)cc(CP(=O)(O)O)c1O)C(=O)O	0.73	2.24	2.7	2.63%	2.27%
CCC(CC)Nc1nc(C)c(-c2ccc(OC(F)(F)F)cc2OC)nc1OC	1.38	3.16	1.61	0.57%	-0.01%
O=C1NCC2(CCN(CCc3ccccc3)CC2)O1 [fenspiride]	-2.77	-1.55	2.18	0.71%	0.43%
CC(C)n1nccc1-c1ncccc1COc1cccc(O)c1C=O [voxelotor]	-1.1	-1.17	-0.23	0.27%	6.93%
COc1ccccc1Oc1c(NS(=O)(=O)c2ccc(C(C)(C)C)cc2)nc(-c2ncccn2)nc1OCCO [bosentan]	-0.62	1.39	1.79	-3.3%	-1.84%
O=C(O)C1=CO[C@@H](O[C@@H]2O[C@H](CO)[C@@H](O)[C@H](O)[C@H]2O)[C@@H]2C(CO)=CC[C@H]12 [Geniposidic acid]	-0.41	3.01	0.36	-1.23%	1.07%
